# BCR signal inh: chronic active BCR signaling inhibition. Potency, µM (top dose mostly 46.1 µM), without a hit: at the top dose activity change, negative = inhibition, hits mostly inhibitors. AID 493014. ABC-DLBCL IkBa-CBG/CBR reporter, luminescence ratio, 4 h. hit rate 0.05% among 340,000; active means well fitted inhibition curve with a large enough effect in the signal ratio, with a control signal flat, not every such curve was filed as active; inconclusive means small, poorly fitted or top-dose-only effect, or effect the other way, or a change in a side signal; the % refers to the signal ratio;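 further: potency means the concentration at half of the fitted maximal effect; plate controls were basal doxycycline-induced cells for no effect and cells given 10 µM MG132 for full effect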
#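 TMD8 ABC-DLBCL cells carrying doxycycline-inducible green luciferase fused to IkappaBalpha plus unfused red luciferase were exposed to compounds (up to 46 uM) for 4 hrs at 37C. Activity came from the overlap-corrected green/red luminescence ratio.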
# Giardia killer: Giardia lamblia killing. Giardia lamblia trophozoite viability. activity change, % at 7.66 µM, hits read low. hit rate 0.15% among 340,000. AID 540267; in the data active means activity change below about -80%; inconclusive means between about -30% and that limit;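 further: parasites exposed to compound for two days anaerobically before the ATP read; on the % scale 0 is the no-effect control and ±100 the full control effect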
#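 Compounds were tested on trophozoites seeded at 100 cells/well and held 48 hrs at 37 deg C anaerobically. An ATP-based luminescent kit measured the remaining live cells.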
# RORg inh: inhibitors of mouse ROR gamma transcriptional activity; P51450; Drosophila S2 Gal4-RORgamma UAS-luciferase reporter, 20 h; Potency, µM (titrated, usually from 53.6 µM), for the others: top-dose activity change, negative = inhibition, actives largely listed as inhibitors; hit rate 5.4% among 310,000; AID 2551; further: potency means the concentration at half of the fitted maximal effect; on the % scale 0 is the no-effect control and ±100 the full control effect; nearly all actives have a fitted effect of over 60% in size
# Target sequence (P51450 whole entry, looked up, the tested form may be a part): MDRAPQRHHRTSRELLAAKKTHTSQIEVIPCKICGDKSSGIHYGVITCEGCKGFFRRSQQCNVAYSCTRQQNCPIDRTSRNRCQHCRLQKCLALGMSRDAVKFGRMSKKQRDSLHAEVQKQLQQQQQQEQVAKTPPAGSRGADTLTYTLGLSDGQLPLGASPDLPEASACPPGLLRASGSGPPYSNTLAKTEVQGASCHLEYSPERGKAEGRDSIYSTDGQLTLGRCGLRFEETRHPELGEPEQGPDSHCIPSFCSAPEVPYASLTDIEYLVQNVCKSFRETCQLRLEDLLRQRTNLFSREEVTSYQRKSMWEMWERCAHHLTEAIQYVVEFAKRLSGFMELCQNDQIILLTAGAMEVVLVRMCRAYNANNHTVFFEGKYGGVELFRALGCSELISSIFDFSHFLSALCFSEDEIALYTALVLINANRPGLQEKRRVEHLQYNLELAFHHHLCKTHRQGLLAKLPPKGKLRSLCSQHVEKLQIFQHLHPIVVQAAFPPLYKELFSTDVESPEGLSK
#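 Stably transfected Drosophila Schneider cells are the test system, with ROR gamma fused to Gal4 and luciferase under UAS control; luminescence is read after 20 hr of 700 uM copper sulfate induction at ambient temperature.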
# VP16 counter: inhibits Gal4-VP16 luciferase reporter, ROR gamma counter-screen; Drosophila S2 Gal4-VP16 UAS-luciferase, luminescence, 20 h; Potency, µM (series often up to 53.6 µM), inactives show at the highest dose activity, negative = inhibition, actives largely listed as inhibitors; hit rate 3.5% among 310,000; AID 2546;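 further: Gal4-VP16 expression switched on by copper sulfate through the metallothionein promoter; potency means the concentration at half of the fitted maximal effect; on the % scale 0 is the no-effect control and ±100 the full control effect; nearly all actives have a fitted effect of over 50% in size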
# MCF10A rereplic: inducers of DNA re-replication in MCF 10A breast cells. AID 624296. hit rate 2.9% among 350,000. MCF 10A DNA re-replication, Hoechst nuclear intensity, 48 h. Potency, µM (top dose mostly 46.1 µM), for inactives: at the highest dose activity, positive = re-replication, usual class: activators; further: potency means the concentration at half of the fitted maximal effect; % of control where 0% means no effect; nearly all actives have a fitted effect of over 50% in size
# SW480 rerep: inducers of DNA re-replication in SW480 colon cancer cells; SW480 DNA re-replication, Hoechst DNA content imaging, 48 h; Potency, µM (series often up to 46.1 µM), inactives show at the top dose re-replication activation, usual class: activators; hit rate 1.8% among 340,000; further: potency means the concentration at half of the fitted maximal effect; % of control where 0% means no effect; nearly all actives have a fitted effect of over 55% in size
#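 SW480 cells exposed to compounds for 48 hr at 37 C, 5% CO2, then Hoechst-stained 40 min. Nuclear DNA content imaged by fluorescence scanning (405 nm excitation, 500-530 nm emission); re-replication scored as increased high-intensity nuclei.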
# * hit, by the source's call; ? = inconclusive; . = no result given; ! = not active in a repeat; [ ] = another dose, or the depositor's remark. In the library only some 8.3% were active in any assay of this set; here they are far more common. Unless noted, the call rests on the fitted dose curve; in most records, active means well fitted curve in the direction sought with a large enough effect; inconclusive means small, poorly fitted or top-dose-only effect, or another doubt; inactive means no such curve, though single readings can be large; an effect the other way counts as inactive or inconclusive.
SMILES,BCR signal inh,Giardia killer,RORg inh,VP16 counter,MCF10A rereplic,SW480 rerep
Nc1c(C(=O)c2ccccc2)sc2c1c(=O)[nH]c(=O)n2-c1ccccc1,?,1,6%,-1%,8%,-10%
O=C(Nc1c(Cl)ccc2nsnc12)c1ccc([N+](=O)[O-])o1,?,-87*,-39%,?,?,?
S=C(Nc1ccccc1Cl)N1CCCC(c2ccccc2)=N1,?,-8,-20%,1%,13µM*,?
COc1ccc(NC(=O)C2CCCN(S(=O)(=O)c3c(C)n[nH]c3C)C2)cc1OC (stereo not drawn),-12%,2,?,-16%,2.1µM*,-4%
Cc1ccc(-c2nnc(SCC(=O)Nc3ccccc3F)o2)cc1,?,-20,7%,1%,-3%,-6%
COc1ccccc1OCCn1cc(/C=N/NC(=O)c2ccncc2)c2ccccc21,3%,11,6.3µM*,?,18%,-2%
CC(=O)Oc1cc(OC(C)=O)c2c(c1)OC(c1ccc(OC(C)=O)c(OC(C)=O)c1)C(OC(C)=O)C2 (stereo not drawn),.,.,0%,16µM*!,.,.
CCC1(c2ccc(Cl)cc2)NC(=S)N(c2ccc(C)c(C)c2)N1 (stereo not drawn),?,18,?,-5%,10%,0%
COc1ccc(-c2nc(CN3CCN(Cc4cccc(F)c4)CC3)c(C)o2)cc1,2%,-3,?,-28%,?,1%
CC(OC(=O)CC1Sc2ccccc2NC1=O)C(=O)NC1CCCC1 (stereo not drawn),0%,25,-10%,-4%,11%,-13%
O=C(NC(=S)NCCC1=CCCCC1)c1ccco1,?,11,4.5µM*,?,-6%,1%
CCCc1cc(C(=O)N/N=C/c2ccc(C)o2)c2ccccc2n1,?,-26,10µM*,0%,?,?
Clc1ccc(CNc2ncnc3nc[nH]c23)cc1,.,-18,.,.,.,.
CC1CCN(Cc2nnc(-c3cccc(Br)c3)o2)CC1,?,-3,-10%,24%,2%,-5%
CC1=CC(C)(C)Nc2ccc(OC(=O)C(C)N3C(=O)c4ccccc4C3=O)cc21 (stereo not drawn),?,3,?,11µM*,?,3.7µM*
COc1ccc(S(=O)(=O)Nc2ccc3c(c2)C(=O)N([C@H](C)CO)C[C@H](C)[C@@H](CN(C)S(=O)(=O)c2c(C)noc2C)O3)cc1,-4%,-2,.,.,4%,-14%
CCOC(=O)C1(C)NC(c2cccs2)C2C(=O)N(c3ccc(OC)cc3)C(=O)C21 (stereo not drawn),5%,14,6%,-15%,18µM*,?
COc1ccc(/C=C2\NC(=S)N(CC3CCCO3)C2=O)c(OC)c1C (stereo not drawn),4%,5,?,?,2%,-4%
COc1cc(OC)c(OC)cc1CNC(=O)c1cc(=O)[nH]c2ccccc12,1%,-4,?,9%,4%,171%
Cc1ccsc1/C=N/Nc1nc(=O)[nH]nc1C,-21%,-5,5.6µM*,10µM*,-3%,6.5µM*
O=[N+]([O-])c1cc(-c2csc(NC(CO)c3nc4ccccc4n3CCOCCO)n2)ccc1Cl (stereo not drawn),.,-1,.,.,0%,-16%
O=C(Cn1cc([N+](=O)[O-])cn1)Nc1nc2ccccc2s1,-12%,-22,11%,19%,21µM*,?
COC(=O)C1CCCN1S(=O)(=O)c1ccccc1NC(=O)c1cc(OC)c(OC)c(OC)c1 (stereo not drawn),-10%,-25,0%,-5%,11%,-6%
